Legend:
Assay in all cases: protein-binding microarray (PBM); PBM: ~300 nM protein, 6 mM HEPES pH 7.8, 80 mM KCl, 0.5 mM EDTA, 0.5 mM EGTA, 6% glycerol, 35 ng/ul poly-dIdC, 1% milk, 1 h, room temperature; Ap Aiptasia and Nv Nematostella (sea anemones) / Co Capsaspora / Aq Amphimedon (sponge) / Dm Drosophila / Hu human; RHD is the Rel homology domain; high values mean tight binding
Settings in all cases: dsDNA, one strand shown
GST-Ap-NF-kB RHD = target: T1, GST-Ap-NF-kB RHD (Exaiptasia pallida (Aiptasia), UniProt A0A913YAJ5 2-422)
T1 sequence: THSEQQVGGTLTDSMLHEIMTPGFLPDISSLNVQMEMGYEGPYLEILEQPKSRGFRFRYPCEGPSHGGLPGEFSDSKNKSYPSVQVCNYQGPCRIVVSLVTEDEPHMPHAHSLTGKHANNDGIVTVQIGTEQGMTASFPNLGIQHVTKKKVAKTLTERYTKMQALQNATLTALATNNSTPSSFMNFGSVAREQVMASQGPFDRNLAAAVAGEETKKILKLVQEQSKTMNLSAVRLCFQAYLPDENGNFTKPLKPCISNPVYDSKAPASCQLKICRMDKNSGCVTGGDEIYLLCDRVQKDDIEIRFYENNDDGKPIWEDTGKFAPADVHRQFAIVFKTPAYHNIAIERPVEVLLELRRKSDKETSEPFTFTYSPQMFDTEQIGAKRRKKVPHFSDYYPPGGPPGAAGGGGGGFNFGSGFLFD

[1] = target: T2, GST-Nv-NF-kB (Cys allele) (Nematostella vectensis, UniProt E5G601 2-411)
T2 sequence: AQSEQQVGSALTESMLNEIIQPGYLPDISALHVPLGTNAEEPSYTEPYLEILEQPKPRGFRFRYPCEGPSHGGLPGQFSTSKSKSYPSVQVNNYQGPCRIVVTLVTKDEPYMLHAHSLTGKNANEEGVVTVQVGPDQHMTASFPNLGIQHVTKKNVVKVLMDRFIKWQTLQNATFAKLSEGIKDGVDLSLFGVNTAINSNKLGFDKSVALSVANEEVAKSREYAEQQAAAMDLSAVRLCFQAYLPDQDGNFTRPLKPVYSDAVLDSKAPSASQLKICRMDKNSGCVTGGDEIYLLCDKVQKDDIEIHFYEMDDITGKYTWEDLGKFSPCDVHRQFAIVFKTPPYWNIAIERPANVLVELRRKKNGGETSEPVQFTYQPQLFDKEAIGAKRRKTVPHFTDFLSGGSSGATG

GST-Co-NF-kB = target: T3, GST-Co-NF-kB (Capsaspora owczarzaki, UniProt F1ARL5 200-546)
T3 sequence: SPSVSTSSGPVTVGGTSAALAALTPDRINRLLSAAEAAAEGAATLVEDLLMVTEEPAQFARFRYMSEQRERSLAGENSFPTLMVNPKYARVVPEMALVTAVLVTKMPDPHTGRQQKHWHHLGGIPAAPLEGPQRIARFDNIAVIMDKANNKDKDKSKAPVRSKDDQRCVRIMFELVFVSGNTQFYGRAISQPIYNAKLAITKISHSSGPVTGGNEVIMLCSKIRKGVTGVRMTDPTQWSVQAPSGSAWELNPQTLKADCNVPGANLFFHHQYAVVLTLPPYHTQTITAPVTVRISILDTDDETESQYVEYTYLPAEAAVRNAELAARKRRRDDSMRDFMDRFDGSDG

GST-Dm-Relish = target: T4, GST-Dm-Relish (Drosophila melanogaster, UniProt Q94527 99-473)
T4 sequence: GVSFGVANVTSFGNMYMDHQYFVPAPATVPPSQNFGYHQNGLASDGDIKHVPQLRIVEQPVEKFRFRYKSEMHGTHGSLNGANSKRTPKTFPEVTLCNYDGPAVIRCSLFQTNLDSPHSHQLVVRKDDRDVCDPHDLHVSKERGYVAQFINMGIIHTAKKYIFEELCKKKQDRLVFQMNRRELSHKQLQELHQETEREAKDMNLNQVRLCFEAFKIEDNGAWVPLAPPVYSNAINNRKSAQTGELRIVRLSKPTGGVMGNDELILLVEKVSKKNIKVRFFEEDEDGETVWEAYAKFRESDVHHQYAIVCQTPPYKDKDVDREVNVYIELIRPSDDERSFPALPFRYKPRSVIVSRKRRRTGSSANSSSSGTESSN

GST-Aq-NF-kB = target: T5, GST-Aq-NF-kB (Amphimedon queenslandica, UniProt A9Y5G7 2-389)
T5 sequence: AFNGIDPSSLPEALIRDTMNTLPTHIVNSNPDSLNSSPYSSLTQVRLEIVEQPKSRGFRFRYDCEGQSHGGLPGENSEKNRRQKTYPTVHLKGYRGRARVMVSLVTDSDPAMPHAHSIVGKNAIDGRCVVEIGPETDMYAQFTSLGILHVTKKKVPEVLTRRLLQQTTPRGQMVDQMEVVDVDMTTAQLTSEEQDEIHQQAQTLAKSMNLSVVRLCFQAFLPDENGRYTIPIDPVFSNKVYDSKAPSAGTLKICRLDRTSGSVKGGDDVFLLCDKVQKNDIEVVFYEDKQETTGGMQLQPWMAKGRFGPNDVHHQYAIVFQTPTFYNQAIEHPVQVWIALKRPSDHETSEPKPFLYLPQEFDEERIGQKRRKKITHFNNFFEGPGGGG

Sequence | binding signal (GST-Ap-NF-kB RHD) [z-score] | binding signal [1] [z-score] | binding signal (GST-Co-NF-kB) [z-score] | binding signal (GST-Dm-Relish) [z-score] | binding signal (GST-Aq-NF-kB) [z-score]
CCGATTAACATCAACGCCCCCCCTGATGTTAATCGGGTCTTGATTCGCTTGACGCTGCTG | 5.09 | 4.29 | 4.15 | 4.35 | 4.73
CCGATTAACATCAGGAGTTACCCTGATGTTAATCGGGTCTTGATTCGCTTGACGCTGCTG | 2.75 | 3.81 | 2.23 | 5.11 | 6.71
CCGATTAACATCACGTTATTCCCTGATGTTAATCGGGTCTTGATTCGCTTGACGCTGCTG | 2.79 | 2.96 | 2.74 | 4.77 | 2.9
CCGATTAACATCAGAAGTTCCCATGATGTTAATCGGGTCTTGATTCGCTTGACGCTGCTG | 2.2 | 2.3 | 2.44 | 3.27 | 2.82
CCGATTAACATCAAGGGATTTTCTGATGTTAATCGGGTCTTGATTCGCTTGACGCTGCTG | 5.78 | 6.63 | 1.57 | 6.57 | 6.65
CCGATTAACATCACGGGAATCCCTGATGTTAATCGGGTCTTGATTCGCTTGACGCTGCTG | 6.64 | 5.96 | 3.81 | 10.1 | 7.15
CCGATTAACATCAGATTTCCCACTGATGTTAATCGGGTCTTGATTCGCTTGACGCTGCTG | 1.83 | 3.74 | 3.15 | 2.02 | 2.32
CCGATTAACATCAAATCACCCCCTGATGTTAATCGGGTCTTGATTCGCTTGACGCTGCTG | 4.73 | 4.59 | 6.61 | 4.37 | 5.32
CCGATTAACATCAGTAACTCCCTTGATGTTAATCGGGTCTTGATTCGCTTGACGCTGCTG | 2.54 | 2.67 | 1.16 | 2.91 | 3.78
CCGATTAACATCAGACCTTCCCCTGATGTTAATCGGGTCTTGATTCGCTTGACGCTGCTG | 4.8 | 4.93 | 4.12 | 4.54 | 5.13

— publication PMC5700166
